Measurements from PubChem BioAssay (NCI).
Compounds without any hit were thinned out: in the full panel of roughly 83,000, 20% have a hit.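 Testing used 96-well plates and a 48-hour single-concentration exposure. Example: -40 means 40% of the starting cells died.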 The source made the active and inactive calls. The calls were made as follows: active = growth percent below 10; inactive = the rest.

These molecules were tested on HL-60(TB) leukemia (assay: NCI-60 one-dose screen, 48 h (100 = growth as untreated, 0 = no growth, -100 = all killed)). Settings: 10 µM unless noted.

SMILES	growth
Sc1ccc(Nc2c3ccccc3nc3ccccc23)cc1	31.7% (inactive)
CCOC(=O)c1c2c(c(C)n1Cc1ccc(OC)cc1)-c1oncc1CC2	91.9% (inactive)
CC1=C2CC/C(C)=C/CC[C@]3(C)O[C@H]3CC/C(C)=C/[C@H]2OC1	86.5% (inactive)
OCc1cnccc1NCCCOc1ccccc1	89.4% (inactive)
CC1(C)CCC(C)(C)NC(=S)N1	89.3% (inactive)
COc1cc2c(c(OC)c1OC)CCC(c1cccc(C(=O)Nc3ccccc3Br)c1)O2 (stereo not given)	79.3% (inactive)
COc1ccc(Nc2ccnc(NCCNc3ccnc4cc(Cl)ccc34)n2)cc1	39% (inactive)
CCOC(=O)c1ccc(NC(=O)CSC(N)=O)cc1	93.2% (inactive)
C/C(=C(/c1ccccc1)c1ccc(N2C(=O)c3cccc4c(NCc5ccccc5)ccc(c34)C2=O)cc1)c1ccccc1	103% (inactive)
O=C(CSc1nc(-c2ccccc2)cn1-c1ccc(Cl)cc1)c1ccc([N+](=O)[O-])cc1	95.8% (inactive)
COc1cc(-c2nc3ccc(C)cc3[nH]2)ccc1OCC(=O)N=Nc1c(O)[nH]c2ccc(Cl)cc12	-55.6% (active)
O=C(Nc1ccc(OCc2nnc(-c3ccccc3)o2)c(F)c1)Nc1ccc(Cl)c(C(F)(F)F)c1	-19.7% (active)
COc1ccc2c(CCCc3ccc(Cl)cc3Cl)c3[n+](cc2c1OC)CCc1cc2c(cc1-3)OCO2	-41.4% (active)
Cc1ccc(Nc2cccc3ccccc23)cc1	96.2% (inactive)
O=c1ccn(C2CC(O)C(COC(c3ccccc3)(c3ccccc3)c3ccccc3)O2)c(=O)[nH]1 (stereo not given)	10.1% [100 µM] (inactive)
